Calls of active or inactive are those of the source. Unless noted, how the calls were made is not given here.
Experiments:
[1] = system: XIP peptide (Xip251-270) binding; assay: XIP fragment 251-270 binding compounds – biochemical, small-molecule microarray, fluorescence 635/667 nm, 0.1 µg/mL protein, primary screen (AID 1182); conditions: fluorescent protein binding, 635 nm, higher = more signal, called active from +8 up or from −8 down
XIP peptide (Xip251-270) = assay: compounds binding XIP fragment 251-270 – biochemical, small-molecule microarray, fluorescence 635/667 nm, 0.5 µg/mL protein, primary screen (AID 1183); conditions: fluorescence 635 nm, higher = more signal
[2] = blood-stage malaria parasite viability loss – strain 3D7, DAPI fluorescence, 100 nL, primary screen (AID 1184);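 further: parasites grown inside human red blood cells in medium with human serum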; conditions: P. falciparum 3D7 growth, 3 d, higher = more signal
[3] = molecular target: Homeobox protein Hox-A13 (Mus musculus) (UniProt Q62424); assay: disruptors of Hoxa13 oligonucleotide interaction – biochemical, fluorescence polarization, labeled oligonucleotide, primary screen (AID 1185); conditions: Hoxa13:DNA binding, 15 min, higher = more signal, called active from +8 up or from −8 down
[4] = blockers of DNA damage checkpoint Chk1 activation – imaging, HeLa, hydroxyurea, phospho-Chk1 antibody, percent positive cells, primary screen (AID 1186); conditions: hydroxyurea-induced phospho-Chk1 immunofluorescence imaging, higher = more signal
[5] = blockers of DNA damage checkpoint Chk1 activation – imaging, HeLa, hydroxyurea, phospho-Chk1 nuclear intensity, primary screen (AID 1187); conditions: hydroxyurea-induced phospho-Chk1 immunofluorescence imaging, higher = more signal

Homeobox protein Hox-A13 (Mus musculus), sequence (Q62424 whole entry, looked up): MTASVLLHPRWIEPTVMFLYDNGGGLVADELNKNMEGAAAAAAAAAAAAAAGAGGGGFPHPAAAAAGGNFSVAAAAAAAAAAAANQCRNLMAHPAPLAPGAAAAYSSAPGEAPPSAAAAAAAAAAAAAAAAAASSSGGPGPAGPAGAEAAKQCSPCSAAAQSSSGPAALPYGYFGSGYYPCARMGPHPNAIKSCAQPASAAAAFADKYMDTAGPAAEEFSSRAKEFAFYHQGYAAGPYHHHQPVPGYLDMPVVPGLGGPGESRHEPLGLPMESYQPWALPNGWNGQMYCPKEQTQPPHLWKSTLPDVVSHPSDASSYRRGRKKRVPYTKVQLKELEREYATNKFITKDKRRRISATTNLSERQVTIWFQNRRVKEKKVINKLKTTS

Structure (SMILES)	composite z-score [1]	composite z-score (XIP peptide (Xip251-270))	z-score [2]	z-score [3]	z-score [4]	z-score [5]
C=CCN1C(=O)[C@@]2(O[C@@H](CCO)[C@H]([Si](C)(C)c3ccc(OC)cc3)[C@H]2C)c2cc(NC(C)=O)ccc21	0.149 (inactive)	0.258	-2.74	-6.52 (inactive)	-0.0604 (inactive)	0.348 (inactive)
CN1C(=O)C2C=CC(C(O)c3ccccc3)N(NC(=O)OC(C)(C)C)C2C1=O (stereo not given)	0.4 (inactive)	0.886	-0.305	-0.867 (inactive)	0.253 (inactive)	-0.0164 (inactive)
O=C1NC(=O)C2C1C=CC(C(O)c1cccs1)N2Nc1ccccn1 (stereo not given)	1.43 (inactive)	0.438	0.197	-5.03 (inactive)	-0.0367 (inactive)	-0.263 (inactive)
COC(=O)[C@@]1(Cc2ccc(F)cc2)[C@H]2c3cc(C(=O)N(C)C)n(Cc4ccccn4)c3C[C@H]2CN1C(=O)c1ccccc1	-0.0593 (inactive)	0.352	-0.393	-5.64 (inactive)	0.412 (inactive)	0.427 (inactive)
CN1C(=O)C2C=CC(C(O)C3=C[C@H]4C[C@@H](C3)C4(C)C)N(Nc3ccc([N+](=O)[O-])cc3[N+](=O)[O-])C2C1=O (stereo not given in full)	0.334 (inactive)	0.704	0.395	-3.59 (inactive)	-0.21 (inactive)	-0.257 (inactive)
C=C(C(=O)CC[C@H](OC(=O)c1cccnc1)c1ccccc1OCCO)C(C)C	0.698 (inactive)	0.564	-2.3	-4.71 (inactive)	0.321 (inactive)	0.0728 (inactive)
CN1C(=O)C2C=CC(C(O)c3ccc(Br)cc3)N(Nc3ccccc3)C2C1=O (stereo not given)	-0.115 (inactive)	0.0244	0.672	-1.23 (inactive)	0.247 (inactive)	-0.122 (inactive)
C=CC[C@@]1(C(=O)OC)N=C(c2ccc(OCCCO)cc2)O[C@@H]1c1ccccc1CN=[N+]=[N-]	2.46 (inactive)	0.611	-2.39	-3.73 (inactive)	-1.07 (inactive)	-1.45 (inactive)
O=C1O[C@@H](c2ccccc2)[C@@H](c2ccccc2)N2[C@@H](c3ccc(O)cc3)[C@]3(C(=O)Nc4ccc(C#CCCO)cc43)[C@@H](C(=O)O)[C@H]12	0.665 (inactive)	0.785	-0.63	-4.56 (inactive)	0.0686 (inactive)	0.632 (inactive)
COc1ccc([Si](C)(C)[C@@H]2[C@@H](CCO)O[C@]3(C(=O)N(Cc4cccc(N5CCCCC5=O)c4)c4ccccc43)[C@H]2C)cc1	0.278 (inactive)	0.648	-2.82	-5.08 (inactive)	-0.405 (inactive)	-0.474 (inactive)
CCN(CC)c1ccc(N2CC=CC34O[C@@H]5/C=C\CCCOC(=O)C5[C@H]3C(=O)N(CCCO)[C@@H]4C2=O)cc1 (stereo not given in full)	0.828 (inactive)	0.828	0.404	-6.09 (inactive)	-0.343 (inactive)	0.121 (inactive)
CC(C)NC(=O)[C@@]1(c2ccc([N+](=O)[O-])cc2)CC(=O)N(C(C)C)[C@@H]1c1ccc(CO)cc1	0.508 (inactive)	0.316	0.468	-2 (inactive)	-0.403 (inactive)	-0.102 (inactive)
Cc1ccc(S[C@]2(C(=O)NCCN3CCOCC3)CC(=O)N(C3CCCCC3)[C@@H]2c2ccc(CO)cc2)cc1	-0.202 (inactive)	0.886	-0.75	-4 (inactive)	-0.0334 (inactive)	0.206 (inactive)
CCOC(=O)N1C(c2ccc(OCCCO)cc2)=NC(C(=O)OC)N1C(=O)OCC (stereo not given)	1.43 (inactive)	0.735	-1.28	-4.45 (inactive)	-0.231 (inactive)	-0.116 (inactive)
O=C1c2ccccc2[C@@]2(Cc3ccccc3N(Cc3ccccc3)C2=O)[C@H](c2ccc(CO)cc2)N1Cc1ccccc1C(F)(F)F	3.2 (inactive)	0.878	-0.275	-2.79 (inactive)	-0.21 (inactive)	-0.154 (inactive)
CCCC[C@@H]1C[C@H]1[C@@H](NC(=O)c1ccco1)c1ccccc1	-0.153 (inactive)	-0.041	-1.46	-2.46 (inactive)	0.243 (inactive)	0.428 (inactive)
O=C1O[C@H](c2ccccc2)[C@H](c2ccccc2)N2[C@H]1[C@@H](C(=O)NC[C@H](O)c1ccccc1)[C@]1(C(=O)Nc3ccc(C#CC4=CCCCC4)cc31)[C@H]2c1ccc(O)cc1	0.447 (inactive)	0.766	-1.53	0.685 (inactive)	0.577 (inactive)	1.25 (inactive)
Cc1cc(C)c(C(O)C2C=CC3C(=O)NC(=O)C3N2Nc2ccccn2)c(C)c1 (stereo not given)	0.702 (inactive)	0.103	-0.261	-3.34 (inactive)	0.321 (inactive)	-0.0098 (inactive)
C=CC[C@]1(C(=O)O)N=C(c2ccc(OCCCO)cc2)O[C@H]1c1ccccc1CN=[N+]=[N-]	1 (inactive)	-0.76	0.797	-5.35 (inactive)	0.341 (inactive)	-0.0268 (inactive)
C=C(C(=O)CC[C@@H](OC(=O)c1cccnc1)c1ccc(CO)o1)C(C)C	-0.239 (inactive)	0.249	-0.188	-4.55 (inactive)	0.647 (inactive)	0.501 (inactive)
